A word on the inhibition: it is the change of the read-out against control, counted positive when it falls.

The text below walks through data of PubChem BioAssay.

A number with no mark means an inactive call. Calls of active or inactive are those of the source.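 The calls were made as follows, unless noted: active = mean inhibition over 43.08%, the solvent-only control mean plus 3 SD; inactive = the rest.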

For test [1], the target named is Nuclear receptor coactivator 3 (Homo sapiens) (UniProt Q9Y6Q9). Nature of the test: NCOA3 GAL4-fusion reporter inhibition – cell-based, luminescence, quadruplicate, confirmation (AID 588792).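 Also: 0% = DMSO treated cells and 100% = gossypol at 36 µM.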 The conditions noted are these: HEK293 GAL4-SRC3 luciferase reporter, at 3.6 µM, stronger effect = higher value. Background: In a reporter assay the amount or activity of a reporter protein is the signal.
Chain of Nuclear receptor coactivator 3 (Homo sapiens) (Q9Y6Q9 whole entry, looked up, the tested form may be a part): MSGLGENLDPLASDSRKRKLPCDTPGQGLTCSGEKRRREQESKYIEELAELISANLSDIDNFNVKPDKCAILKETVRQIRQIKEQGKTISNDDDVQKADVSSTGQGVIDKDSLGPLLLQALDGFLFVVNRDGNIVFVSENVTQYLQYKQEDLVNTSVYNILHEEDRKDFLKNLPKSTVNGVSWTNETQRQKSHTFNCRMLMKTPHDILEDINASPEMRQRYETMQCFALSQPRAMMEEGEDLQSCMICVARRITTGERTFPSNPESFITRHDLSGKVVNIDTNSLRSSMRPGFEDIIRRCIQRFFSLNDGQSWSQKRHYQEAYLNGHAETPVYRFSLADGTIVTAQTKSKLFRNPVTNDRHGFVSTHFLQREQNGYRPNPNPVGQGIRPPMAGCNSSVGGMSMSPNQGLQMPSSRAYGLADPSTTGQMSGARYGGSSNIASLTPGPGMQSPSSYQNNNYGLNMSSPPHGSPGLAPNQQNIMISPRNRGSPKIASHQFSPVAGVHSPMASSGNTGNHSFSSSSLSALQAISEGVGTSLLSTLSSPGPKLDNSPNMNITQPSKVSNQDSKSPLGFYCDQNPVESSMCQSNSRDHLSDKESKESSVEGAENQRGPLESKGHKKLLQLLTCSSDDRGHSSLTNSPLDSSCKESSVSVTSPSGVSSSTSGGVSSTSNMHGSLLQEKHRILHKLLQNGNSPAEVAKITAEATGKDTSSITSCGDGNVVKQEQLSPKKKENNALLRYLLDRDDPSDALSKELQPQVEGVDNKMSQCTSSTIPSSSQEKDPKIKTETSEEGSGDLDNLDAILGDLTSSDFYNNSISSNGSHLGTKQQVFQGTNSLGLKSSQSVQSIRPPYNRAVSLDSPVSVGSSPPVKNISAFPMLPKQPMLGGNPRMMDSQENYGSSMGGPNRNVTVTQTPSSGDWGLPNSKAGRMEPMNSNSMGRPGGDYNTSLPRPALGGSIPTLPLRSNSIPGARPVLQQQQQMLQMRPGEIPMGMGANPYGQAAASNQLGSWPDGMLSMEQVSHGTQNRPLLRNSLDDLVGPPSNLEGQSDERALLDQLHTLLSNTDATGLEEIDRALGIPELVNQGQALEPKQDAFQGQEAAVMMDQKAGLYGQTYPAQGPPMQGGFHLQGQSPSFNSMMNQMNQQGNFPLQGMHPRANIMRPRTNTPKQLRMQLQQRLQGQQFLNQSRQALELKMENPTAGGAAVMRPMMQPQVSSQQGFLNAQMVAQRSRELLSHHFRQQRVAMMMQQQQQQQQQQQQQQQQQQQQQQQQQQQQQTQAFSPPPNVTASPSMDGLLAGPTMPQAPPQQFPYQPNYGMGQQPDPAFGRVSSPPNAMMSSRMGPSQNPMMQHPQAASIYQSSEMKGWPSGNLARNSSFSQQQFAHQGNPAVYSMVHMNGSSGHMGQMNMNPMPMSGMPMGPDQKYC

In test [2] the test system is transactivating tegument protein VP16 (Human herpesvirus 1), Gal4-VP16 luciferase reporter. Kind of test: repression of VP16-driven luciferase reporter – cell-based, luminescence, high throughput, counter-screen for SRC3 inhibitor project (AID 588794; in the data active = inhibition above about 30%). The conditions noted are these: mammalian cells, at 3.6 µM, stronger effect = higher value.
Test [3] concerns the target Nuclear receptor coactivator 1 (Homo sapiens) (UniProt Q15788). Nature of the test: NCOA1 GAL4-fusion reporter inhibition – cell-based, luminescence, quadruplicate, confirmation (AID 588820;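 active = mean inhibition above 46.68%, the untreated control wells mean plus 3 SD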;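 also: 0% = DMSO wells and 100% = gossypol 36 µM treated wells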). The conditions noted are these: HEK293 GAL4-SRC1 luciferase reporter, at 3.6 µM, stronger effect = higher value.
A short description of test [4]: repression of VP16-driven luciferase reporter – cell-based, luminescence, high throughput, counter-screen for SRC1 inhibitor project (AID 588824; in the data active = inhibition above about 25%). The settings on record: cell-based VP16 transactivation luciferase luminescence; at 3.6 µM; stronger effect = higher value.

Chain of Nuclear receptor coactivator 1 (Homo sapiens) (Q15788 whole entry, looked up, the tested form may be a part): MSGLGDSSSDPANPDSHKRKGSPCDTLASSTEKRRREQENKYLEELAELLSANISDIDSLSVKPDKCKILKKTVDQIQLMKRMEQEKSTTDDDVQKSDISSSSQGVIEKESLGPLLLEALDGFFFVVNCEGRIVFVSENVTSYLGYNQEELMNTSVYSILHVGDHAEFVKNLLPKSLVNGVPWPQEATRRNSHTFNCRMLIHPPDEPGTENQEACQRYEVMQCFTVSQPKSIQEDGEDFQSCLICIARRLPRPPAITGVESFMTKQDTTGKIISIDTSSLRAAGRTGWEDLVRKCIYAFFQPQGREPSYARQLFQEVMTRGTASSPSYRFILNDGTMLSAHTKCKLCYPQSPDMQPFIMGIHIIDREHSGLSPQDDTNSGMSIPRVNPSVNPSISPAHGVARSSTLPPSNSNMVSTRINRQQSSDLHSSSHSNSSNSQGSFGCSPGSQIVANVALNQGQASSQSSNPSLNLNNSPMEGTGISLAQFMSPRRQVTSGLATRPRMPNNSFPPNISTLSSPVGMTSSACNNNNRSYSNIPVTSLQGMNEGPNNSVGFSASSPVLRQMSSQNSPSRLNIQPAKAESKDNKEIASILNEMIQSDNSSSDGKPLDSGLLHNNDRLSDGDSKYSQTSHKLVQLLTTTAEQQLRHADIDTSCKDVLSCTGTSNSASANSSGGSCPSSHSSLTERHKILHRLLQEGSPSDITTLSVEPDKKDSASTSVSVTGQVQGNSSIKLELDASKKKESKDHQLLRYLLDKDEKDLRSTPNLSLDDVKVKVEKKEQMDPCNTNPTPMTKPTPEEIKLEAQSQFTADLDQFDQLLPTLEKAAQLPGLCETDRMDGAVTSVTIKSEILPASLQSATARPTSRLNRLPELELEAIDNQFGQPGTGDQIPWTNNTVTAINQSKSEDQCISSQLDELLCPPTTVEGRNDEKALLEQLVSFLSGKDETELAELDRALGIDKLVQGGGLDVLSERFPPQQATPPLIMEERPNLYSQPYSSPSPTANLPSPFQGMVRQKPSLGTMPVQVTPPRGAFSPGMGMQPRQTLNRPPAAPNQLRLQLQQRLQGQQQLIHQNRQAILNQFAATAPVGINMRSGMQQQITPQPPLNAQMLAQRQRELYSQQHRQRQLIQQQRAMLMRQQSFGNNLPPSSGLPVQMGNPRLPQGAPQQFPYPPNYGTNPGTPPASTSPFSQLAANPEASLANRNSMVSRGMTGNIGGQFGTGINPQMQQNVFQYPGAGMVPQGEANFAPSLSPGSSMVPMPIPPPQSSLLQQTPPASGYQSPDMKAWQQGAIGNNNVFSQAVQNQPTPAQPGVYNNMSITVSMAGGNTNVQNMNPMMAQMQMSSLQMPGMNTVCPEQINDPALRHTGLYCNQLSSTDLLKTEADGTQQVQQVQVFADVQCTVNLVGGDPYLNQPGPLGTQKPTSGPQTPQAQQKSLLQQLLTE

In the case of `O=c1[nH]c(=S)ccn1C1OC(CO)C(O)C1O` (stereo not given), the inhibition in test [1] was 3.59%; in test [2], -0.78%; in test [3] it was -11.9%; in test [4], -8.74%.
For `Cc1cccc(C)c1-c1ccc(CN2C(CC(C)C)C(=O)N(Cc3cn(CC4CCCCC4)nn3)CCS2(=O)=O)cc1` (stereo not given), in that order: 21.1%, 21.2%, 24.4% and 22.6%.
As to `CCN(CC)S(=O)(=O)c1ccc(/C=C/C(=O)Nc2ccc(Br)cc2F)cc1`, the inhibition in test [1] was 21.2%; in test [2] it was 40.3% (active); in test [3] it was 16%; in test [4], 41.9% (active).
For `O=c1[nH]c(=O)n([C@H]2C[C@H](O)[C@@H](CO)O2)cc1F`, in that order: 60.6% (active), 31% (active), 46% and 35.4% (active).
With `N=c1c(C(=O)NCC2CCCO2)cc2c(=O)n3ccccc3nc2n1Cc1cccnc1` (stereo not given), the values for the inhibition in test [1] and in test [2] were -8.73% and -5.19%, respectively.
With `COc1ccc(-c2cn[nH]c2-c2ccc(OCc3ccc([N+](=O)[O-])cc3)cc2O)cc1`, the inhibition in test [1] is 33.1%; in test [2], 34% (active); in test [3], 39.1%; in test [4], 27.4% (active).
On the same counts, the results for `CCN(CC)S(=O)(=O)c1cccc(NC(=O)COC(=O)c2[nH]c(C)c(C(C)=O)c2C)c1` are 20%, 42.5% (active), 6.19% and 42.8% (active).
For the molecule `CCN(CC)c1ccc2cc(NC(=O)CCC(=O)O)c(=O)oc2c1`, the inhibition in test [1] was 68.4% (active); in test [2], 42.9% (active); in test [3], 44.2%; in test [4] it was 39.2% (active).
For the molecule `COc1ccc(Nc2ncnc3ccc(Br)cc23)cc1OC`, the inhibition is 61.3% (active) in test [1], 40.6% (active) in test [2], 50.7% (active) in test [3] and 42.2% (active) in test [4].
For `Cc1ccc(NC(=O)C2CCN(c3ncnc4sc(C)c(C)c34)CC2)cc1S(=O)(=O)N(C)C`, in that order: 10.3%, 12.1%, 17.6% and 1.39%.
For `COc1ccc(-n2c(=S)[nH]c3cc(C(=O)Nc4ccc(F)cc4)ccc3c2=O)c(OC)c1`, in that order: 19.7%, 40.8% (active), 26.5% and 44.6% (active).
For `C[n+]1c2n(c3ccccc31)N=C(c1ccc(Br)cc1)CS2`, in that order: 15.5%, 24.7%, -14.8% and 30.4% (active).
As for `CC(C)(C)c1cc[n+](C2=C([O-])c3ccccc3C(=O)/C2=N\S(=O)(=O)c2cccs2)cc1`, the inhibition in test [1] is 9.53%; in test [2], 9.97%; in test [3], -0.27%; in test [4], 7.69%.
In the case of `Cc1sc(NC(=O)Cc2ccc3c(c2)OCO3)nc1-c1ccc2c(c1)CCN2C(=O)c1ccc(F)cc1`, the inhibition is 13.6% in test [1], 30.3% (active) in test [2], 17.3% in test [3] and 25.9% (active) in test [4].
In the case of `c1ccc(-c2noc(-c3ccc4c(c3)OCO4)n2)nc1`, the inhibition in test [1] was 17.6%; in test [2] it was 7.86%; in test [3], 8.09%; in test [4], 33.7% (active).
Consider `CN(Cc1ccccc1)c1ncnc(N)c1[N+](=O)[O-]`, for which the inhibition in test [1] is 41.4%; in test [2], 34.3% (active); in test [3], 38.4%; in test [4], 30% (active).
As for `COC1C(CO)OC(n2c3c(Cl)cccc3c3c4c(c5c6cccc(Cl)c6[nH]c5c32)C(=O)NC4=O)C(O)C1O` (stereo not given), the inhibition in test [1] was 68.3% (active); in test [2], 49.2% (active); in test [3], 23.4%; in test [4], 42.6% (active).
As for `COc1ccc(CNc2nn3c(-c4cccc(C(=O)N(C)C)c4)cnc3s2)cc1`, the inhibition in test [1] was 50.3% (active); in test [2] it was 30.7% (active); in test [3], 51.7% (active); in test [4], 33.5% (active).
As to `CN1CCN(S(=O)(=O)c2cccc(C(=O)N(C)CC(=O)Nc3ccc(Cl)c(Cl)c3)c2)CC1`, the inhibition is 21% in test [1] and 17.9% in test [2].
In the case of `COc1ccc(OC)c(/C=C/c2ccnc3ccccc23)c1`, the inhibition is 19.1% in test [1], 54.2% (active) in test [2], 34.5% in test [3] and 53.7% (active) in test [4].
On to `CC(C)n1c(-c2cccnc2)nc2cnccc21`, for which the inhibition in test [1] is 29.8%; in test [2], 26.9%; in test [3], 38.1%; in test [4] it was 18.9%.
For `CC(O)CC(C(=O)NNc1ccccc1)C(=O)NNc1ccccc1` (stereo not given), in that order: 10.1%, 16%, -6.15% and 13.1%.
For `Nc1nc(=O)n(C2OC(CO)C(O)C2O)cc1F` (stereo not given), in that order: 13.6%, 31.5% (active), 40.1% and 38.9% (active).
On the same counts, the results for `Cc1c(Cl)c([N+](=O)[O-])nn1Cc1ccc(C(=O)N/N=C\c2cc(Cl)ccc2O)o1` are 57.4% (active), 48.7% (active), 55.5% (active) and 52.9% (active).
With `O=C(Nc1nc(-c2ccc(S(=O)(=O)N3CCCC3)cc2)cs1)C1COc2ccccc2O1` (stereo not given), the inhibition in test [1] is 7.31%; in test [2], -0.16%; in test [3], -8.23%; in test [4], -2.78%.
For `O=c1cccc2c1c1cc[nH]c3ccc(=O)n2c31`, the inhibition in test [1] is 43%; in test [2], 32.9% (active); in test [3], 54.3% (active); in test [4], 40% (active).
